Common to all, as to assay: NCI-60 one-dose screen, 48 h (100 = growth as untreated, 0 = no growth, -100 = all killed)
Conditions in all cases: 10 µM unless noted

The subject of assay [1] is T-47D breast.
Assay [2] has as its system BT-549 breast.
Assay [3] concerns MDA-MB-435 melanoma.
Assay [4] deals with SW-620 colon.
Assay [5] relates to MCF7 breast.
For assay [6], the system named is HCT-116 colon.
The subject of assay [7] is HCC-2998 colon.
The test system of assay [8] is KM12 colon.

Molecules are shown by their SMILES. Compounds without any hit were thinned out: in the full panel of roughly 83,000, 20% have a hit.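 48-hour exposure, single concentration, 96-well plates; percent growth endpoint where 0 means no net growth. Active: below 10.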 A number with no mark means an inactive call. Active and inactive are the calls of the source.

As for `Cc1cccc(/C=N/Nc2cc(C)c3cccc(C)c3n2)n1`, the growth in assay [1] is 83%; in assay [2], 91.4%; in assay [3], 96.3%; in assay [4], 94.7%; in assay [5] it was 48.4%; in assay [6], 65.1%. The growth in assay [7] is 108%; in assay [8] it was 97.5%.

Consider `O=C(/C=C/c1cc(-c2ccc3c(c2)OCO3)n[nH]1)c1ccc2c(c1)OCO2`, for which the growth in assay [1] was 72.7%; in assay [2] it was 88%; in assay [3], 99.7%; in assay [4], 93.8%; in assay [5], 84.8%; in assay [6], 92.7%. The growth is 106% in assay [7] and 94.6% in assay [8].

`O=c1cc/c(=N\Nc2ccccc2)c(=O)/c1=N/Nc1ccccc1`: the growth in assay [1] was 92.8%; in assay [2], 102%; in assay [3], 126%; in assay [4] it was 98.6%; in assay [5], 78.4%; in assay [6] it was 90.1%. Also, the values for the growth in assay [7] and in assay [8] were 99% and 94.1%, respectively.

With `COc1cc2c(=O)n(C3CCCCCC3)c3c4cc[nH]c4ncc3c2cc1OC`, the growth in assay [1] is 84.8%; in assay [2], 52.3%; in assay [3] it was 86.9%; in assay [4] it was 70.8%; in assay [5], 49.9%; in assay [6] it was 72.6%. In addition, the growth in assay [7] was 117%; in assay [8], 24.4%.

In the case of `COc1c2occc2c(OC)c2c(=O)c(-c3cc(-c4ccc(F)cc4)c(C#N)c(N)n3)c(C)oc12`, the growth in assay [1] was 30.7%; in assay [2] it was 63.7%; in assay [3] it was 63.1%; in assay [4] it was 42.3%; in assay [5], 13.4%; in assay [6], 9.9% (active). Moreover, the growth in assay [7] is 69.3%; in assay [8], 46.2%.

As to `COc1ccc(-c2c(N)n[nH]c2-c2cc(OC)c(OC)c(OC)c2)cc1`, the growth in assay [1] is 75.1%; in assay [2], 50.9%; in assay [3], -40.7% (active); in assay [4] it was 21%; in assay [5], 23%; in assay [6], 9.76% (active). For the same compound, the growth in assay [7] is -2.65% (active); in assay [8], 14%.

In the case of `Cc1ccc2[nH]c(=O)c3c(c2c1)Oc1ncn2nc(-c4ccco4)nc2c1C3c1ccc(Cl)cc1` (stereo not drawn), the growth is 89.4% in assay [1]; 91.4% in assay [2]; 98.5% in assay [3]; 99% in assay [4]; 86.7% in assay [5]; 89.6% in assay [6]. The growth in assay [7] is 98.1%; in assay [8], 99.4%.

With `Nc1cccc(-c2nc3sccn3c2-c2ccnc(NCCNS(=O)(=O)c3ccc(C(F)(F)F)cc3)n2)c1`, the growth in assay [1] was 46.2%; in assay [2], 52.7%; in assay [3], 27%; in assay [4] it was 100%; in assay [5], 32.8%; in assay [6], 55.1%. In addition, the growth in assay [7] is 121%; in assay [8] it was 61.5%.

Take `N=C(N)c1ccc(-c2ccc(-c3cncc4ccccc34)s2)cc1F`: the growth in assay [1] was -63.3% (active); in assay [2] it was 89.5%; in assay [3], -90.5% (active); in assay [4], -62.1% (active); in assay [5], -68.6% (active); in assay [6] it was -87.8% (active). Also, the growth in assay [7] is -98.2% (active); in assay [8], -89.4% (active).

In the case of `CCCCCCCCCCCCNC(=O)[C@H]1CSC(c2ccsc2)N1` (stereo partly drawn), the growth in assay [1] was -41.2% (active); in assay [2], -67.6% (active); in assay [3] it was -98.1% (active); in assay [4] it was -75.9% (active); in assay [5] it was -67.5% (active); in assay [6] it was -48.3% (active). Moreover, the values for the growth in assay [7] and in assay [8] were 11% and -92.7% (active), respectively.

On to `COc1ccc(-c2c(-c3cc(OC)c4c(c3)OCO4)noc2N)cc1`, for which the growth in assay [1] was 37.3%; in assay [2], 20.7%; in assay [3], -38.9% (active); in assay [4], 21%; in assay [5], 14.2%; in assay [6], 6.02% (active). The growth was 15.8% in assay [7] and 3.59% (active) in assay [8].

Consider `CC1CN(c2oc(-c3ccccc3)nc2C#N)CC(C)O1` (stereo not drawn), for which the growth in assay [1] was 94.7%; in assay [2] it was 99.4%; in assay [3], 103%; in assay [4], 104%; in assay [5], 77.1%; in assay [6], 104%. Besides, the growth in assay [7] is 110%; in assay [8] it was 103%.

As to `Cc1ccc(S(=O)(=O)n2cc(C(=O)C(=O)Nc3ccncc3)c3ccccc32)cc1`, the growth in assay [1] is 48.4%; in assay [2] it was 37.5%; in assay [3], 1.27% (active); in assay [4] it was 11.2%; in assay [5], 19.5%; in assay [6] it was 17.5%. Besides, the results for the growth in assay [7] and in assay [8] were 52.8% and 29.1%, respectively.

On to `C=C1CCC2C3(C)COC(c4c(OC)cccc4OC)OC3CCC2(C)C1C/C=C1/C(=O)OCC1O` (stereo not drawn), for which the growth in assay [1] is 54%; in assay [2], 16.9%; in assay [3], 19.4%; in assay [4], 16.2%; in assay [5] it was 27.8%; in assay [6] it was 1.8% (active). Besides, the growth in assay [7] is 113%; in assay [8], 9.36% (active).

As to `COc1ccccc1CNCCCN1C(=O)c2ccc3c4c(ccc(c24)C1=O)C(=O)N(CCCNCCCCNCCCN)C3=O`, the growth in assay [1] was -36.4% (active); in assay [2], -22.1% (active); in assay [3], -13.4% (active); in assay [4], -36.5% (active); in assay [5], -38.4% (active); in assay [6] it was -2.94% (active). In addition, the growth in assay [7] is -39% (active); in assay [8], -18.7% (active).

`COc1ccc(-c2ccc(-c3ccc(C(=N)N)s3)s2)cc1Cl`: the growth in assay [1] is 6.3% (active); in assay [2], 94.9%; in assay [3] it was -81.4% (active); in assay [4] it was -78.7% (active); in assay [5], -66.2% (active); in assay [6], -95.8% (active). Moreover, the growth was 9.04% (active) in assay [7] and -86.1% (active) in assay [8].
